Experimental data published in PubChem BioAssay AID651568 (National Center for Advancing Translational Sciences (NCATS), 2012).
The whole screen tested about 1,200 compounds, of which about 55 (5%) were called active. About 15% were inconclusive and are not listed. The sample holds actives, similar compounds and a random draw of the others, so the mix is not that of the screen. Unmarked numbers belong to inactive results. Calls come from the whole dose curve; as a rule, active = well fitted inhibition curve with a large enough effect; inconclusive = small, poorly fitted or top-dose-only effect; inactive = no such curve, though single readings can be large or run the other way.

test: qHTS Assay to Find Inhibitors of Chronic Active B-Cell Receptor Signaling: Hit Validation in Renilla Reporter Assay; details: TMD8 IkB-Renilla luciferase reporter, NF-kB signaling; series mostly up to 57.5 µM; activity change, negative = inhibition: at the top concentration; note: nearly all actives have a fitted effect of over 70% in size
Excerpt: Diffuse large B-cell lymphoma (DLBCL) is the most common category of non-Hodgkin lymphoma, with ~20,000 new cases per year in the United States. DLBCL should be regarded as a collection of different neoplasms. Microarray gene expression analysis has defined two principal types of DLBCL, named for their similarity to normal B cell stages or activation states: a germinal center B-cell (GCB) type, and an activated B-cell (ABC) type. In ABC-DLBCL, a constitutive high-level activity of the NF-kappaB family of transcription factors has been observed (1) and NF-kappaB target genes are more highly expressed in ABC primary tumors than in GCB tumors. Functional studies have shown a constitutive high-level activity of the IkappaB (inhibitor of kappa-B) kinase (IKK) complex. […] Further analysis of DLBCL primary tumors for NF-kappaB target gene expression imply that although CARD11 is required for constitutive IKK activity in all ABC-DLBCL lines, mutations in CARD11 may be the root cause of IKK activation only in lines or tumors with such mutations. In other words, CARD11 mutations may explain NF-kappaB activation in only 10% of ABC-DLBCL cases. […] This process has been termed 'chronic active BCR signaling' (CABS). The goal of this screen is to find small-molecule inhibitors of the CABS pathway found in ABC-DLBCL lines using a cell-based assay that measures IkappaBalpa stability, which has already been extensively validated in the OCI-Ly3 line (PubChem AID:445; REF: 4). […] Hits from the primary screen were tested in this orthogonal secondary assay. NIH Molecular Libraries Probe Production Network [MLPCN] NIH Chemical Genomics Center [NCGC] MLPCN Grant: R03 DA031086 PI Name: Dr. R. Eric Davis
The IkB-Photinus/Renilla reporter assay differs from the primary assay in that the reporters are constitutively expressed, and based on luciferases that are different from the click beetle luciferases and each other. These differences should help to eliminate artifactual sources of activity specific to the primary assay. This assay uses the Dual-Glo substrate from Promega; extensively validated in a 96-well format, it could be converted to a smaller-well format. All lines needed for the IkB-Photinus/Renilla assay have already been prepared and extensively validated
% is set by controls: 0 for no effect and ±100 for the full control effect; potency is the fitted concentration of half-maximal effect.

Row | SMILES | activity change, negative = inhibition [%] | Potency
1 | CCc1c(C)c(C#N)c2nc3ccccc3n2c1Cl | – | 0.953 µM (active)
2 | O=C(c1cc([N+](=O)[O-])ccc1N1CCOCC1)N1CCN(c2ccccc2)CC1 | 0.66 | –
3 | CN(C)c1nc(=NCc2ccco2)ss1 | – | 16.9 µM (active)
4 | Cc1cc(NC(=O)CSc2nc3ccccc3c(=O)n2C2CCCC2)no1 | 1.51 | –
5 | O=C(Oc1c(Cl)cc(Cl)c2cccnc12)c1cccs1 | – | 23.9 µM (active)
6 | COc1cccc(/C=N/Nc2nc(Nc3ccccc3)nc(-n3nc(C)cc3C)n2)c1O | -13.7 | –
7 | CC(=O)c1cc(C#N)c(SCCC(C)C)nc1C | -0.979 | –
8 | CCOC(=O)c1[nH]c(C)c(C(=O)OCC)c1C | -18.6 | –
9 | CC(C)N1C(=O)/C(=C/c2nc3ccccc3c(=O)n2-c2ccccc2)c2ccccc21 | – | 13.5 µM (active)
10 | CCOc1ccc(C2=Nn3c(nnc3-c3ccccc3OC)SC2)cc1 | -24.7 | –
11 | COc1ccc2cc(C3c4cc(OC)c(OC)cc4CCN3C(=O)c3ccco3)c(=O)[nH]c2c1 (stereo unspecified) | 0.254 | –
12 | COC(=O)c1cnc(Oc2ccc(NC(=O)NC(=O)c3c(OC)cccc3OC)cc2)cc1C(F)(F)F | -0.497 | –
13 | CCc1ccc(NC(=O)C(C)OC(=O)/C=C/c2ccc(O)c(OC)c2)cc1 (stereo unspecified) | -16.3 | –
14 | COc1ccccc1-c1cc(C(=O)Nc2cccnc2)no1 | -1.55 | –
15 | O=C(/C=C/c1ccccc1)c1ccc(NC2=NCCCS2)cc1 | – | 21.3 µM (active)
16 | O=C(Oc1ccc(Cl)c2cccnc12)C12CC3CC(CC(C3)C1)C2 | -1.45 | –
17 | COc1ccc(/C=C/c2ccncc2)cc1OC | 1.23 | –
18 | COc1ccc(/C=C/C(=O)c2cc(F)ccc2OC(=O)c2ccccc2C)cc1OC | – | 13.5 µM (active)
19 | COc1ccc(C(=O)NN(C)c2nc(C(F)(F)F)nc3ccccc23)cc1 | -4.63 | –
20 | CCCc1nc([N+](=O)[O-])c(S(=O)(=O)c2ccccc2)n1CC(C)C | – | 30.1 µM (active)
21 | CCn1c(=O)c([N+](=O)[O-])c(Cl)c2ccccc21 | – | 2.39 µM (active)
22 | COc1ccc(N(C(=O)c2ccccc2C)S(=O)(=O)c2cccs2)cc1 | 12.6 | –

Row | SMILES | activity change, negative = inhibition [%] | Potency
23 | COCCn1c(-c2cccc([N+](=O)[O-])c2)nc2c1c(=O)[nH]c(=O)n2Cc1ccccc1 | -17.5 | –
24 | CC(=O)Nc1ccc(NS(=O)(=O)c2cc(-c3n[nH]c(=O)c4ccccc34)ccc2C)cc1 | 19.6 | –
25 | O=C(Cc1ccc(-c2ccccc2)cc1)NCc1ccccc1 | 7.26 | –
26 | Cc1ccccc1C(=O)Oc1ccc2ccc(O)cc2c1 | 1.03 | –
27 | COc1ccc(C)cc1NC(=O)CNC(c1ccccc1)c1ccc(C)cc1 (stereo unspecified) | 3.62 | –
28 | Cc1nc(NC(=O)c2cnccn2)ccc1Br | -7.88 | –
29 | CN(C)c1nc(=Nc2cccc(Cl)c2)ss1 | – | 10.7 µM (active)
30 | C=CCNC(=S)N/N=C/c1cn(C)c2ccccc12 | 6.14 | –
31 | O=C(N1CCN(c2ccccn2)CC1)N1c2ccccc2Sc2ccccc21 | 0.521 | –
32 | CC1=CC(C)(C)N(S(=O)(=O)c2ccc(C)cc2)c2ccc(C)cc21 | -19 | –
33 | COc1cccc(/C=N/NC(=S)Nc2cccc(S(=O)(=O)N(C)C)c2)c1 | 17.9 | –
34 | CCOC(=O)c1c(C)c(C(=O)OCC)n(C)c1C | -16.5 | –
35 | O=C(COc1ccccc1-c1ccccc1)N/N=C/c1ccc2ccccc2c1 | -0.205 | –
36 | Cc1ccc(NC(=S)NC(=O)C2CC2)cc1Cl | 2.69 | –
37 | COc1cc(/C=N/NC(=O)NC2CCCCC2)ccc1O | 0.432 | –
38 | Cc1c(CCC(=O)NCCC(=O)O)c(=O)oc2c(C)c3oc4c(c3cc12)CCCC4 | -15.5 | –
39 | COc1ccc(/C=N/NC(=O)CCn2cnc(-c3ccccc3)c2-c2ccccc2)cc1 | – | 26.9 µM (active)
40 | CCOC(=O)C1CCN(S(=O)(=O)c2c(Cl)ccc3nonc23)CC1 | – | 3.01 µM (active)
41 | Cc1ccccc1NC(=S)N=Nc1c(O)n(C)c2ccc(S(=O)(=O)N3CCOCC3)cc12 | -22.4 | –
42 | CCOC(=O)C1CCN(C(=O)CSc2cc(=O)n(CC)c3ccccc23)CC1 | 4.83 | –
43 | COc1ccc(C(=O)n2c(-c3ccco3)nc3ccccc32)cc1 | 3.66 | –
44 | COc1ccccc1NC(=O)COc1ccc(-c2nn(C)c(=O)c3ccccc23)cc1 | -8.93 | –

Row | SMILES | activity change, negative = inhibition [%] | Potency
45 | CCOC(=O)C(C)Oc1cccc2c(=O)n(CC(=O)NCc3ccccc3)ccc12 (stereo unspecified) | -22.1 | –
46 | Cc1ccc(N2C(=O)c3cccc4c(N)ccc(c34)C2=O)c2cccnc12 | -20.2 | –
47 | COc1ccc(-c2c(-c3cc(OC)c(OC)c(OC)c3)noc2C)cn1 | -20.2 | –
48 | COc1cc(OC)cc(-c2cc3cc4c(cc3cn2)OCO4)c1 | -4.56 | –
49 | CCSc1nc(-c2ccccc2)nc(C(Cl)Cl)n1 | – | 2.69 µM (active)
50 | OC(CNCc1ccc(-c2ccccc2)cc1)c1ccccc1 (stereo unspecified) | -0.413 | –
51 | COc1ccccc1/C=N/NC(=S)Nc1cccnc1 | -2.9 | –
52 | CCc1cc2c(SCC(=O)Nc3ccc(NC(C)=O)cc3)ncnc2s1 | 8.38 | –
53 | C/C(=N\NC(=O)c1ccc(F)cc1)c1ccccn1 | -17.5 | –
54 | O=c1cc(-c2ccccc2)[nH]c2ccccc12 | 1.97 | –
55 | CCCC(=O)Nc1ccc2c(c1)nc(CN1CCN(C(=O)OCC)CC1)n2CC | -1.03 | –
56 | O=C(/C=C/c1cccs1)c1cc(Br)ccc1OC(=O)N1CCOCC1 | – | 26.9 µM (active)
57 | COc1cc(OC)c2c(-c3cccc(-c4ccc(NC(C)=O)cc4)c3)cc(=O)oc2c1 | -17.9 | –
58 | CCOc1nc(OCC)nc(N2CCC(C)CC2)n1 | -2.28 | –
59 | COc1ccc(-c2[nH]ncc2/C=C(\C#N)C(=O)NC2CC2)cc1 | -9.08 | –
60 | COc1cccc(/C=C/C(=O)Nc2cc(S(=O)(=O)N3CCOCC3)ccc2OC)c1 | 1.3 | –
61 | COc1ccc(-c2cnnn2-c2ccc(NC(=O)c3ccc(S(=O)(=O)N4CCCCC4)cc3)cc2)cc1OC | 9.05 | –
62 | CCCCn1c(SCC(=O)c2cc(OC)ccc2OC)nc2cc(S(N)(=O)=O)ccc21 | -0.961 | –
63 | CCC(=O)Nc1nonc1-c1nc2ccccc2n1Cc1cccc2ccccc12 | -1.91 | –
64 | O=C(Oc1c(Cl)cc(Cl)c2cccnc12)c1ccco1 | – | 12 µM (active)
65 | O=C(Oc1c(CN2CCOCC2)cc(Cl)c2cccnc12)c1ccc(F)cc1 | -18.7 | –
66 | CCOc1ccc(N(CC(=O)Nc2ccccc2C)S(=O)(=O)c2c(C)noc2C)cc1 | 0.105 | –
